# Results: PubChem BioAssay
# Where “and” joins values, the source holds several entries; their conditions need not be identical. Identical values can stand only once. The source holds several records for some structures; these can differ, active in one and inactive in another. Calls of active or inactive are those of the source. Unless noted, no rule for the calls is given here.
# Key:
# [1] = system: Wnt5a (protein binding on small-molecule microarray); test: Wnt5a binders on small-molecule microarray, primary screen, biophysical, 635/667 nm fluorescence (AID 1142); conditions: 635 nm fluorescence, higher = more signal;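 also: fluorescence read at 667 nm with signal to noise per printed feature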
# [2] = cell viability in Huh7 cells, primary screen, cytotoxicity control for HCV replication inhibitor project, CellTiter-Glo luminescence, basal, 48 h (AID 1143); conditions: Huh7 HCV replicon, higher = more signal, called active from +8 up or from −8 down;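 also: Huh7 hepatoma cells carrying a hepatitis C replication reporter with no stimulus; test concentration not given here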
# [3] = P. aeruginosa biofilm formation inhibitors, primary screen, PAO1 strain, BacTiter-Glo luminescence, LB-PBS (AID 1144); conditions: 12 h, higher = more signal
# [4] = CREB reporter modulators without forskolin, primary screen, cell-based, PC12, CRE-LacZ reporter, unstimulated (AID 1145); conditions: no forskolin, luminescence, 4.5 h, higher = more signal, called active from +8 up or from −8 down
# [5] = CREB reporter modulators under forskolin, primary screen, cell-based, PC12, CRE-LacZ reporter, forskolin-stimulated (AID 1146); conditions: luminescence, 4.5 h, higher = more signal, called active from +8 up or from −8 down;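 also: PC12 cells with 6xCRE LacZ reporter stimulated by forskolin 10 µM; beta-galactosidase reporter signal reflecting CREB driven transcription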
# [6] = molecular target: Streptavidin (Streptomyces avidinii) (UniProt P22629); test: streptavidin binders on small-molecule microarray, primary screen, artefact control for SMM compound annotation, biophysical, 635/667 nm fluorescence (AID 1147); conditions: streptavidin binding, higher = more signal;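 also: signal reflects streptavidin binding to arrayed compounds as a control protein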
# [7] = small-molecule binders of probe aInhba, primary screen, biochemical, small-molecule microarray, 635/667 nm fluorescence (AID 1148); conditions: higher = more signal;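 also: score merges 667nm spot fluorescence with signal-to-noise for antibody binding to printed compounds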
# Torsin-1A (Homo sapiens) [8] = molecular target: Torsin-1A (Homo sapiens) (UniProt O14656); test: torsin A binders from cell lysate, primary screen, small-molecule microarray, wild-type, 635/667 nm (AID 1149); conditions: COS7 hTOR1A-WT lysate, 635 nm fluorescence, higher = more signal
# Torsin-1A (Homo sapiens) [9] = molecular target: Torsin-1A (Homo sapiens) (UniProt O14656); test: small-molecule binders of mutant TOR1A in lysate, primary screen, cell lysate, small-molecule microarray, COS7 lysate, 635/667 nm fluorescence (AID 1150); conditions: COS7 hTOR1A mutant lysate, 635 nm fluorescence, higher = more signal;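 also: score pools 667 nm emission and signal to noise measuring lysate protein binding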
# [10] = system: Sonic hedgehog protein (Shh); test: small-molecule binders of Shh protein, primary screen, biochemical, small-molecule microarray, 635/667 nm fluorescence (AID 1151); conditions: small-molecule microarray binding, 635 nm fluorescence; higher = more signal;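 also: Shh protein binding to compounds spotted on small-molecule microarray slides; score combines spot fluorescence intensity with signal-to-noise across triplicate slides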
# [11] = E. coli DRC41 culture turbidity changes, primary screen, E. coli filamentation inducer project, strain DRC41, OD650, 48 h (AID 1152);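 also: E. coli MC1000 strain DRC41 lacking acrAB efflux pump and sulA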; conditions: E. coli DRC41 (acrAB sulA), higher = more signal, called active from +8 up or from −8 down
# [12] = small-molecule binders of probe aLefty1, primary screen, biochemical, small-molecule microarray, 635/667 nm fluorescence (AID 1153); conditions: higher = more signal;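 also: score merges spot fluorescence with signal-to-noise ratio from the scanned slide images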
# [13] = PSAC antagonists in infected red cells, primary screen, cell-based, P. falciparum Indochina, OD700, 1 h (AID 1154); conditions: P. falciparum Indochina infected RBC osmotic lysis, higher = more signal, called active from +8 up or from −8 down
# [14] = PSAC antagonists in infected red cells, primary screen, cell-based, P. falciparum Indochina, OD700, 2 h (AID 1155);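 also: lysis reports solute entry through the parasite surface anion channel PSAC; channel blockers reduce lysis of infected cells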; conditions: P. falciparum Indochina infected erythrocytes, osmotic lysis OD700; higher = more signal, called active from +8 up or from −8 down
# [15] = osmotic lysis modulators in infected erythrocytes, primary screen, PSAC antagonist project, cell-based, P. falciparum Indochina, OD700, 3 h (AID 1156); conditions: higher = more signal, called active from +8 up or from −8 down
# [16] = PSAC antagonists in infected red cells, primary screen, cell-based, P. falciparum Indochina, OD700, 18 h (AID 1157); conditions: P. falciparum Indochina infected erythrocytes, osmotic lysis OD700, 18 h; higher = more signal, called active from +8 up or from −8 down
# [17] = modulators of S6 phosphorylation in cells, primary screen, cell-based, A549, cytoblot, luminescence, serum-stimulated (AID 1158); conditions: A549 phospho-S6 cytoblot, 5 h, higher = more signal;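 also: serum-stimulated A549 lung adenocarcinoma cells; signal is phosphorylated S6 detected by cytoblot immunostaining with HRP secondary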
# [18] = molecular target: NADPH oxidase 2 (Homo sapiens) (UniProt P04839); test: NOX2-dependent H2O2 signal modulators, primary screen, NOX inhibitor project, cell-based, HEK293-NOX2, PMA-stimulated, Amplex Red fluorescence (AID 1159); conditions: 45 min, higher = more signal, called active from +8 up or from −8 down; also: test concentration not given here
# [19] = molecular target: NADPH oxidase 4 (Homo sapiens) (UniProt Q9NPH5); test: NOX4-dependent H2O2 signal modulators, primary screen, NOX inhibitor project, cell-based, HEK293-NOX4, tetracycline-induced, Amplex Red fluorescence (AID 1160); conditions: 45 min, higher = more signal, called active from +8 up or from −8 down
# [20] = molecular target: NADPH oxidase 5 (Homo sapiens) (UniProt Q96PH1); test: NOX5-dependent H2O2 signal modulators, primary screen, NOX inhibitor project, cell-based, HEK293-NOX5, Amplex Red fluorescence (AID 1161); conditions: HEK293-NOX5, ionomycin, 45 min, higher = more signal
# Sequence of NADPH oxidase 5 (Homo sapiens) (Q96PH1 whole entry, looked up): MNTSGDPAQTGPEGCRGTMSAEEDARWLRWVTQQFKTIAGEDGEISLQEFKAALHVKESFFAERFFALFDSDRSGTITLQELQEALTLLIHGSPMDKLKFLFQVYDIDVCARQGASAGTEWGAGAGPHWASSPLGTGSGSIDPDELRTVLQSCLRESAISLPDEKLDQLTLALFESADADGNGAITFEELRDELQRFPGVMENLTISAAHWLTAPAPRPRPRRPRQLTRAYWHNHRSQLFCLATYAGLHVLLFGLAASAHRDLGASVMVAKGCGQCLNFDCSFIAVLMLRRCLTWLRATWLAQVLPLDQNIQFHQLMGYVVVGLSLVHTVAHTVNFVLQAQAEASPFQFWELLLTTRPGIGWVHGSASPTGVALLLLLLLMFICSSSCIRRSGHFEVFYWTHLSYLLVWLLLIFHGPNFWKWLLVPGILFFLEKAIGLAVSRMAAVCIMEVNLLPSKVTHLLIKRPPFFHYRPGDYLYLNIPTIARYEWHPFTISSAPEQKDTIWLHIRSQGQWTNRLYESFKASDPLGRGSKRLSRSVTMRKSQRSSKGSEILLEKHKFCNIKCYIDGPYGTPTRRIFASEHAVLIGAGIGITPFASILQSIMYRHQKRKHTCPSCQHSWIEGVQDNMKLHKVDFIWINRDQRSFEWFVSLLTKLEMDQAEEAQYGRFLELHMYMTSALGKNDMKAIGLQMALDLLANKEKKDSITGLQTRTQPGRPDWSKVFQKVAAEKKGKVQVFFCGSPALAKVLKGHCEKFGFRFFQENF
# Sequence of Streptavidin (Streptomyces avidinii) (P22629 whole entry, looked up): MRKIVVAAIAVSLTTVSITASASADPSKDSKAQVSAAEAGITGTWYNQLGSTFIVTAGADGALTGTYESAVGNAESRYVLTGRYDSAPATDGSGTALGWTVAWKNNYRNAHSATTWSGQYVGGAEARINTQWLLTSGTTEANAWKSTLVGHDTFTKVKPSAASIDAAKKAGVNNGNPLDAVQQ
# Sequence of NADPH oxidase 4 (Homo sapiens) (Q9NPH5 whole entry, looked up): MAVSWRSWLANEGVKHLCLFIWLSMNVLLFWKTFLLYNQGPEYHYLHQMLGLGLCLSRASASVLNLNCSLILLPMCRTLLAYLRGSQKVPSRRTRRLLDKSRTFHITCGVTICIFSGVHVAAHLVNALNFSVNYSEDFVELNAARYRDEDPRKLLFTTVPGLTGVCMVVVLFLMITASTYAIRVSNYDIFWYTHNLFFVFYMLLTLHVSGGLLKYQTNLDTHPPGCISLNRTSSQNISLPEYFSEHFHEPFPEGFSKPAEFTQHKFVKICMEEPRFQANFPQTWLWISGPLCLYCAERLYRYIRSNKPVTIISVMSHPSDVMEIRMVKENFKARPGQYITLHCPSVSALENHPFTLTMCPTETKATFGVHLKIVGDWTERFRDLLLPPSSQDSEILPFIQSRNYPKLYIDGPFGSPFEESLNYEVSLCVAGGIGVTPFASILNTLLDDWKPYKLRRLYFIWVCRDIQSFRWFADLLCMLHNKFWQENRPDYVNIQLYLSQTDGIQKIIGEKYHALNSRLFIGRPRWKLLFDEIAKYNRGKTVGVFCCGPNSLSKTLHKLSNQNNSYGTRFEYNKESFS
# Sequence of Torsin-1A (Homo sapiens) (O14656 whole entry, looked up): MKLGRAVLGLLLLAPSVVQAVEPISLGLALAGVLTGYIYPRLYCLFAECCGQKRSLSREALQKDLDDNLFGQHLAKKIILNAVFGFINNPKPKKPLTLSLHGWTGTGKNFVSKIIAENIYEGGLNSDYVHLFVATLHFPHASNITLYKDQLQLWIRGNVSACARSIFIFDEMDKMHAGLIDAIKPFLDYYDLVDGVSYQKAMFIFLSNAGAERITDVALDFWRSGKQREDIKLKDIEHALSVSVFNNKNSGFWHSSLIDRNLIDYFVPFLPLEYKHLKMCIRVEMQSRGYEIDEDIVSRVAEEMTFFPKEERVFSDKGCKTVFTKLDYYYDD
# Sequence of NADPH oxidase 2 (Homo sapiens) (P04839 whole entry, looked up): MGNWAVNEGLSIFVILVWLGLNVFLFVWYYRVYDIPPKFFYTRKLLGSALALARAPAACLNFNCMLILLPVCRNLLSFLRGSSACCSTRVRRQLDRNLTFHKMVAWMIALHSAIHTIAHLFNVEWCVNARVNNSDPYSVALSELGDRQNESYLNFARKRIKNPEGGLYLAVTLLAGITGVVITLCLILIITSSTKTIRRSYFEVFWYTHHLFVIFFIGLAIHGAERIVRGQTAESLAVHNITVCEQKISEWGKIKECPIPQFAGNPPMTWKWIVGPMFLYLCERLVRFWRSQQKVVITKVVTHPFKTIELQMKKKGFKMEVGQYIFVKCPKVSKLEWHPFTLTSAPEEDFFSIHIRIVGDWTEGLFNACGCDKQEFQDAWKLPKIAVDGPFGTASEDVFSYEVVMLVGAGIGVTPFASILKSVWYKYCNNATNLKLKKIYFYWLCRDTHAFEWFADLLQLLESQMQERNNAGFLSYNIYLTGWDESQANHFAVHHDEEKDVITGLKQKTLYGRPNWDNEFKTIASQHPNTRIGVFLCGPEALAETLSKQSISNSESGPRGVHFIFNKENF
SMILES,composite z-score [1],z-score [2],z-score [3],z-score [4],z-score [5],composite z-score [6],composite z-score [7],composite z-score (Torsin-1A (Homo sapiens) [8]),composite z-score (Torsin-1A (Homo sapiens) [9]),composite z-score [10],z-score [11],composite z-score [12],z-score [13],z-score [14],z-score [15],z-score [16],z-score [17],z-score [18],z-score [19],z-score [20]
CCCNC(=O)OC[C@H]1O[C@H](CCON=C(C)CCC(=O)OC[C@H]2O[C@H](C#Cc3ccccc3)C=C[C@@H]2Oc2ccc(C)cc2)C=C[C@@H]1Oc1ccc(OC)cc1,-0.284,-0.538 (inactive),-0.145 (inactive),-0.729 (inactive),0.872 (inactive),1.07,-0.103,-0.474,-0.352,0.0277,0.181 (inactive),-0.0917,0.77 (inactive),0.329 (inactive),-0.107 (inactive),0.097 (inactive),-0.591,0.333 (inactive),0.854 (inactive),-0.746
C=CC[C@@H](O)c1ccc(O)c2ccccc12,0.173 and 0.435,0.794 (inactive) and -0.721 (inactive),-0.498 (inactive) and -1.33 (inactive),3.25 (inactive) and 2.1 (inactive),2.5 (inactive) and 5.93 (inactive),0.49 and 0.679,-0.0553 and -0.141,0.261 and 0.0205,0.426 and 0.369,1.96 and 1.82,1.07 (inactive) and -0.266 (inactive),0.113 and 0.176,0.964 (inactive) and 0.883 (inactive),0.263 (inactive) and 0.49 (inactive),-0.379 (inactive) and -0.519 (inactive),0.131 (inactive) and 0.548 (inactive),-0.241 and 0.206,-5.68 (inactive) and -5.98 (inactive),-1.28 (inactive) and -1.66 (inactive),1.61 and 0.954
C[C@@]1([C@@H](NC(=O)Cc2ccccc2)c2ccc(-c3ccccc3)cc2)C[C@H]1C1CCCCC1,1.42 and 1.03 and 0.799,-4.75 (inactive) and -1.29 (inactive) and -1.07 (inactive),-0.411 (inactive) and -0.255 (inactive) and 0.378 (inactive),-0.957 (inactive) and -0.185 (inactive) and -0.375 (inactive),-1.27 (inactive) and 0.614 (inactive) and 0.79 (inactive),2.11 and 0.863 and -0.261,0.846 and 1.64 and -0.328,0.0326 and 1.34 and 0.296,0.621 and 0.522 and 0.821,-1.33 and -0.836 and -0.607,-1.01 (inactive) and -1.14 (inactive) and -2.63 (inactive),1.31 and 1.96 and -0.533,2.55 (inactive) and 0.584 (inactive) and 10.1 (active),-0.208 (inactive) and 0.325 (inactive) and 1.68 (inactive),1.01 (inactive) and 1.19 (inactive) and 0.922 (inactive),-1.51 (inactive) and 0.741 (inactive) and 0.644 (inactive),1.28 and -0.396 and -0.729,-4.2 (inactive) and -0.505 (inactive) and -1.36 (inactive),-5.91 (inactive) and -3.11 (inactive) and -1.7 (inactive),-3.09 and 0.173 and 0.832
CCCCN1CC=CC23O[C@@H]4C=CCCOC(=O)C4[C@H]2C(=O)N(C(C)CO)[C@@H]3C1=O (stereo not given in full),-0.296 and 0.339,0.161 (inactive) and -0.214 (inactive),0.781 (inactive) and 1.82 (inactive),-0.216 (inactive) and -0.204 (inactive),0.405 (inactive) and -0.764 (inactive),-1.23 and -0.178,-0.143 and 0.201,0.234 and -0.131,0.234 and 0.148,0.173 and 0.798,-0.462 (inactive) and -0.0672 (inactive),-0.007 and 0.0181,1.77 (inactive) and 0.636 (inactive),0.446 (inactive) and 1.06 (inactive),0.874 (inactive) and 1.09 (inactive),0.234 (inactive) and 0.601 (inactive),1.48 and 1.2,1.49 (inactive) and 1.3 (inactive),0.784 (inactive) and 0.359 (inactive),2.31 and 2
COC(=O)C1=C(C)N(Cc2ccccc2)C2=C3C(=O)N(c4ccccc4)C(=O)[C@@H]3[C@@](O)(C(=O)OC)C(=O)N2[C@@H]1c1ccccc1,0.297 and 0.678,-0.146 (inactive) and -1.82 (inactive),0.9 (inactive),2.72 (inactive) and -0.615 (inactive),-0.718 (inactive) and -0.78 (inactive),0.117 and 0.12,-0.024 and -0.0313,0.801 and 0.365,0.516 and 0.533,0.574 and 0.726,0.417 (inactive) and 0.339 (inactive),0.0752 and -0.0984,0.518 (inactive) and 0.516 (inactive),0.372 (inactive) and -0.427 (inactive),0.509 (inactive) and 0.736 (inactive),0.54 (inactive) and -0.962 (inactive),-0.528 and 1.43,-0.0787 (inactive) and 0.333 (inactive),-0.0918 (inactive) and 0.833 (inactive),-0.244 and 0.251
